System: Vero E6 infected with SARS-CoV-2
Assay: inhibition of SARS-CoV-2 cytopathic effect; higher = more antiviral protection, active = above 15
Conditions: 48 h

Measured: inhibition of SARS-CoV-2 cytopathic effect

CC(=O)O/N=C1\C(=O)N(Cc2cc(Cl)ccc2Cl)c2ccc(Cl)cc21
inactive: 1 nM -1.23% | 8.33 nM 0.39% | 100 nM 0.49% | 833.33 nM 3.77% | 10000 nM 4.47%

C[N+]1(C)CCc2cc3c(cc2[C@H]1[C@@H]1OC(=O)c2c1ccc1c2OCO1)OCO3 [bicuculline-methochloride-(-)]
inactive: 1 nM -4.58% | 8.33 nM 0.48% | 100 nM 0.65% | 833.33 nM 3.59% | 10000 nM -2.23%

COc1cc2nc(N3CCN(C(=O)COc4c(OC)cccc4C(C)C)CC3)nc(N)c2cc1OC
inactive: 1 nM 0.49% | 8.33 nM 0.12% | 100 nM 3.19% | 833.33 nM 3.59% | 10000 nM 1.29%

O=C(N[C@H]1CN2CCC1CC2)c1ccc2c(c1)OCCO2
inactive: 1 nM -2.13% | 8.33 nM -1.4% | 100 nM -0.74% | 833.33 nM -0.26% | 10000 nM -1.59%

O=C(O)c1ccccc1C(=O)Nc1ccc(S(=O)(=O)Nc2nccs2)cc1 [phthalylsulfathiazole]
inactive: 1 nM -0.6% | 8.33 nM 1.91% | 100 nM 1.2% | 833.33 nM 1.78% | 10000 nM -0.84%

CC1(C)C(=O)N(c2ccc(C#N)c(C(F)(F)F)c2)C(=O)N1CCCCO
inactive: 1 nM 2.69% | 8.33 nM 0.32% | 100 nM 4.71% | 833.33 nM 0.45% | 10000 nM 1.21%

COc1ccc(CNC(=O)/C=C/c2ccc3[nH]cc(CCN(C)C)c3c2)cc1
inactive: 1 nM 2.58% | 8.33 nM 0.05% | 100 nM 1.04% | 833.33 nM 1.72% | 10000 nM 2.86%

CN1CCC[C@@H]1CCSc1ccc(O)cc1
inactive: 1 nM 0.25% | 8.33 nM 0.01% | 100 nM 0.07% | 833.33 nM -1.07% | 10000 nM -3.04%

CC(C)(CO)c1cc2cc(NC(=O)C3(c4ccc5c(c4)OC(F)(F)O5)CC3)c(F)cc2n1C[C@@H](O)CO [tezacaftor]
inactive: 1 nM 0.35% | 8.33 nM 0.97% | 100 nM -1.35% | 833.33 nM 1.62% | 10000 nM 0.29%

COc1ccc(-c2nc3cc(C4=NNC(=O)CC4C)ccc3[nH]2)cc1 (stereo not given) [pimobendan]
inactive: 1 nM 2.75% | 8.33 nM -1.84% | 100 nM -1.74% | 833.33 nM -1.51% | 10000 nM -0.67%

O=C(O)c1cc(=O)[nH]c(=O)[nH]1 [orotic-acid]
inactive: 1 nM -2.95% | 8.33 nM 1.49% | 100 nM -1% | 833.33 nM 0.78% | 10000 nM 0.21%

C[C@@H]1CC(=O)NN=C1c1ccc(NN=C(C#N)C#N)cc1 [levosimendan]
inactive: 1 nM -0.58% | 8.33 nM 0.74% | 100 nM 0.3% | 833.33 nM 1.84% | 10000 nM 1.18%

CC[C@H](CC[C@@H](C)[C@H]1CC[C@H]2[C@@H]3CC=C4C[C@@H](O)CC[C@]4(C)[C@H]3CC[C@]12C)C(C)C [beta-Sitosterol]
inactive: 1 nM 0.66% | 8.33 nM 2.31% | 100 nM 1.23% | 833.33 nM -2.15% | 10000 nM -1.08%

CC1(C)S[C@@H]2[C@H](NC(=O)COc3ccccc3)C(=O)N2[C@H]1C(=O)O [penicillin-v-potassium]
inactive: 1 nM -0.76% | 8.33 nM 1.87% | 100 nM -1.93% | 833.33 nM 1.76% | 10000 nM 0.08%

O=C(CCCN1CCN(c2ccccn2)CC1)c1ccc(F)cc1 [azaperone]
inactive: 1 nM 0% | 8.33 nM -7.58% | 100 nM -6.03% | 833.33 nM -5.15% | 10000 nM 0.26%

Cc1c(NC(=O)c2cc3c(s2)CCCC3)cccc1-c1cn(C)c(=O)c(Nc2ccc(C3C(=O)N(C)CCN3C)cc2)n1 (stereo in doubt)
inactive: 1 nM 2.73% | 8.33 nM -3.85% | 100 nM 3.38% | 833.33 nM 3.72% | 10000 nM 7.34%

O=C(CCBr)N1CC[N+]2(CC1)CC[N+]1(CCN(C(=O)CCBr)CC1)CC2 [spirobromin]
inactive: 1 nM -0.01% | 8.33 nM -0.86% | 100 nM -0.61% | 833.33 nM -2.75% | 10000 nM -3.3%

CC(=O)N(CC(C)C(=O)O)c1c(I)cc(I)c(N)c1I (stereo not given) [iocetamic-acid]
inactive: 1 nM -1.3% | 8.33 nM 1.93% | 100 nM 1.81% | 833.33 nM 0.62% | 10000 nM 3.4%

CC(=O)SC[C@@H](Cc1ccccc1)C(=O)NCC(=O)OCc1ccccc1 (racemic) [racecadotril]
inactive: 1 nM 1.48% | 8.33 nM 1.8% | 100 nM 0.82% | 833.33 nM 1.15% | 10000 nM -5.3%

O=C(CNC(=O)c1ccc(Cl)cc1)NO [benurestat]
inactive: 1 nM -3.63% | 8.33 nM -2.49% | 100 nM -1.54% | 833.33 nM -0.58% | 10000 nM 0.4%

N[C@@H](Cn1ccc(=O)n(Cc2ccccc2C(=O)O)c1=O)C(=O)O
inactive: 1 nM 1.86% | 8.33 nM 3.68% | 100 nM -0.19% | 833.33 nM 1.26% | 10000 nM -0.16%

Clc1cccc(-c2nnnn2Cc2cccnc2)c1Cl
inactive: 1 nM -1.94% | 8.33 nM -0.7% | 100 nM 0.71% | 833.33 nM -2.59% | 10000 nM -3.45%

COc1ccccc1S(=O)(=O)Nc1ccc2c(c1)CN(C)C(=O)N2
inactive: 1 nM 2.59% | 8.33 nM 3.07% | 100 nM 0.97% | 833.33 nM 1.47% | 10000 nM -5.29%

CCCC(C)(COC(N)=O)COC(=O)NC(C)C (stereo not given)
inactive: 1 nM 1.17% | 8.33 nM 2.25% | 100 nM 2.38% | 833.33 nM 4.43% | 10000 nM 0.83%

CCOC(=O)CC(=O)N1CCSC1COc1ccccc1OC (stereo not given) [moguisteine]
inactive: 1 nM -0.34% | 8.33 nM 0.03% | 100 nM -3.76% | 833.33 nM -0.38% | 10000 nM 0.52%

CCCCc1nc2cc(/C=C/C(=O)NO)ccc2n1CCN(CC)CC
inactive: 1 nM 2.32% | 8.33 nM -0.4% | 100 nM -5.57% | 833.33 nM -20.5% | 10000 nM -27.9%

Oc1ccc2c3c1O[C@H]1[C@@H](O)CC[C@@]4(O)[C@@H](C2)N(CC2CCC2)CC[C@]314 [nalbuphine]
inactive: 1 nM 2.57% | 8.33 nM 0.43% | 100 nM 0.27% | 833.33 nM 0.68% | 10000 nM 0.06%

CCCN(CCC)C1Cc2cc(OC)c(OC)cc2C1
inactive: 1 nM -0.72% | 8.33 nM -0.86% | 100 nM -2.03% | 833.33 nM 0.79% | 10000 nM -2.36%

CCOC(=O)C1=C(N)Oc2ccc(Br)cc2C1C(C#N)C(=O)OCC (stereo not given)
inactive: 1 nM -0.86% | 8.33 nM 0.28% | 100 nM 0.47% | 833.33 nM 0.895% | 10000 nM 2.46%

Cc1nc(N)sc1-c1ccnc(Nc2ccc(N3CCOCC3)cc2)n1
inactive: 1 nM 0.34% | 8.33 nM 0.72% | 100 nM 0.35% | 833.33 nM 2.13% | 10000 nM 2.1%

N#Cc1ccc(C2CCCc3cncn32)cc1 (stereo not given) [fadrozole]
inactive: 1 nM 1.9% | 8.33 nM 0.56% | 100 nM -1.22% | 833.33 nM -4.4% | 10000 nM -0.19%

CC1(C)CCC2=C(O1)c1ccccc1C(=O)C2=O [beta-lapachone]
inactive: 1 nM -0.31% | 8.33 nM 0.37% | 100 nM -2.74% | 833.33 nM -1.46% | 10000 nM 10.9%

C[C@@H]1Cc2c([nH]c3ccccc23)[C@@H](c2c(F)cc(/C=C/C(=O)O)cc2F)N1CC(C)(C)F
inactive: 1 nM 0.69% | 8.33 nM 1.08% | 100 nM -2.47% | 833.33 nM -1.93% | 10000 nM -3.78%

O=c1cc(N2CCOCC2)oc2c(-c3cccc4c3sc3ccccc34)cccc12
active: 10000 nM 36.8%
inactive: 1 nM 1.01% | 8.33 nM -0.44% | 100 nM 0.05% | 833.33 nM 8.27%

CCCC[C@H]1C(=O)N(c2ccccc2)N(c2ccc(O)cc2)C1=O [oxyphenbutazone]
inactive: 1 nM 0.53% | 8.33 nM 1.14% | 100 nM 1.48% | 833.33 nM 3.6% | 10000 nM 10.9%

O=C1CCC[C@@H]2[C@H]3CCCN4CCC[C@@H](CN12)[C@@H]34 [matrine]
inactive: 1 nM -2.75% | 8.33 nM -0.7% | 100 nM -1.73% | 833.33 nM -0.8% | 10000 nM -2.2%

CCOC(=O)[C@H](Cc1ccc([N+](=O)[O-])cc1)NC(=O)c1ccccc1
inactive: 1 nM 0.55% | 8.33 nM 1.63% | 100 nM 2.6% | 833.33 nM -1.21% | 10000 nM 0.3%

O=C(Nc1cccc(Nc2ncc(Br)c(NCCc3cnc[nH]3)n2)c1)N1CCCC1
inactive: 1 nM -2.91% | 8.33 nM -2.57% | 100 nM -1% | 833.33 nM -2.29% | 10000 nM -4.48%

Ic1cc(-c2ccccc2)ncn1 [4-iodo-6-phenylpyrimidine]
inactive: 1 nM -0.63% | 8.33 nM 0.56% | 100 nM -2.43% | 833.33 nM 1.94% | 10000 nM -1.36%

CC(=O)c1ccc2c(c1)[C@H](NC(=O)c1ccc(F)c(Cl)c1)[C@H](O)C(C)(C)O2 [tonabersat]
inactive: 1 nM -2.31% | 8.33 nM -1.2% | 100 nM -0.8% | 833.33 nM 1.11% | 10000 nM -2.32%

Cc1cc2c(F)c(Oc3ncnn4cc(OC[C@@H](C)OC(=O)[C@H](C)N)c(C)c34)ccc2[nH]1 [brivanib-alaninate]
inactive: 1 nM -0.11% | 8.33 nM 4.65% | 100 nM 1.96% | 833.33 nM -0.19% | 10000 nM -7.17%

— the supplement of paper PMC13380429
